Test results as given in PubChem BioAssay (Tox21).
Records with an inconclusive call do not appear. Where a call stands in place of a potency, no number is given. The source made the active and inactive calls. The call rests on the fitted dose curve.

Assay: qHTS assay to identify small molecule agonists of the AP-1 signaling pathway - cell viability counter screen (AID 1159525); further: nearly all actives have a fitted effect of over 55% in size
Settings: ME-180 (cervical carcinoma) AP-1-bla cells viability, ATP luminescence, 5 h; series mostly up to 76.8 µM
Text: National Center for Advancing Translational Sciences [NCATS]
NIH Chemical Genomics Center [NCGC]
U.S. Environmental Protection Agency [EPA]
National Institutes of Environmental Health Sciences [NIEHS]
National Toxicology Program [NTP]
U.S. Food and Drug Administration [FDA]
Activator protein-1 (AP-1), a transcription factor, plays an important role in tumor genesis by regulating genes involved in cell proliferation, differentiation, apoptosis, and angiogenesis. AP-1 activity is induced by a complex network of signaling pathways that involves extracellular signals, such as growth factors. The AP-1 protein complex formed from c-Fos and c-Jun binding to the AP-1 response element results in transcriptional activation of genes containing such elements within their promoter.
Low molecular weight molecules have been discovered and developed to modulate various components of these signaling pathways, for example, MAP kinase inhibitors. However, many points of pathway modulation remain untested due to the lack of chemical probes making this signaling locus of general interest.
Using a beta-lactamase reporter-gene under control of the AP-1 response element, a cell-based assay [CellSensor(TM) AP-1-bla ME-180 developed by Invitrogen Corp.] was used to measure EGF-induced signaling. The Tox21 10K library compounds were measured for their ability to positively modulate the action of EC50 EGF on reporter gene activity. Compounds were screened in a 15-pt titration series in 1536-well format. The cytotoxicity of the Tox21 compound library against this cell line was tested in parallel by measuring the intra cellular ATP content in the same wells.
Tox21 Assay Protocol Summary:
2500 cells/5uL in Opti-MEM medium containing 0.5% dialyzed FBS, 0.1 mM NEAA, 1 mM sodium pyruvate and 10 mM HEPES was dispensed into 1536-well black wall/clear bottom plates using a Multidrop dispenser and cells were cultured at 37 degrees Celsius overnight. Next day 23 nL of compounds dissolved in DMSO, positive controls or DMSO were delivered to each well using a pin tool. The plates were incubated at 37 degrees Celsius for 5 hours. 1 uL of LiveBLAzerTM B/G FRET substrate (Solution A+B+C+D) was added to each well using a Flying Reagent Dispenser. After incubated at room temperature for 2.5 hours the plates were measured on an EnVision plate reader at Excitation 405nm, Emission1=460nm and Emission 2=530nm. The %Activity was determined from the ratio of 460nm/530nm.
After the plates were read for Beta-Lactamase assay on Envision; 3 ul Cell Titer Glo (Promega) was added to measure the cytotoxicity and the plates were then incubated at RT in dark for 30 min. The luminescence was read on ViewLux (Perkin Elmer, Shelton, CT) using 6 sec exposure. ViewLux data was expressed as relative luminescence units.
For primary data analysis, raw plate reads for each titration point were first normalized relative to […] EGF control (100%) and DMSO only wells (basal, 0%).
For primary data analysis for viability assay, raw plate reads for each titration point were first normalized Tetra n-octyl ammonium bromide control (-100%) and DMSO (control, 100%).

Row | Structure (SMILES) | Potency | viability change, negative = cytotoxic
1 | Nc1cnn([C@@H]2O[C@H](CO)[C@@H](O)[C@H]2O)c(=O)n1 | inactive | –
2 | CC(C)(Oc1ccc(Cl)cc1)C(=O)OCCCOC(=O)C(C)(C)Oc1ccc(Cl)cc1 | inactive | –
3 | CC(C)CCCC(C)CCO (stereo not given) | inactive | –
4 | CCCCCCCCCC(=O)OCC | inactive | –
5 | NC[C@H]1O[C@H](O[C@H]2[C@H](O)[C@@H](O[C@H]3O[C@H](CO)[C@@H](O)[C@H](N)[C@H]3O)[C@H](N)C[C@@H]2N)[C@H](O)[C@@H](O)[C@@H]1O | – | -4.71% [at 6.97 µM] (inactive)
6 | Cc1cc(NC(=O)C(=O)O)cc(C)c1Oc1ccc(O)c2c1CCC2 | inactive | –
7 | CC(=O)N(CC(=O)N(C)C)c1ccccc1 | inactive | –
8 | CCCCCOC(=O)COc1cc(N2C(=O)C3=C(CCCC3)C2=O)c(F)cc1Cl | inactive | –
9 | CCCCCCc1ccc(N)cc1 | inactive | –
10 | CCOC(=O)CC(=O)c1cc(F)c(Cl)nc1Cl | inactive | –
11 | CCCCCOC(=O)c1ccc(O)cc1 | inactive | –
12 | C1CCC2OC2C1 (stereo not given) | inactive | –
13 | OC(CCN1CCCCC1)(c1ccccc1)C1CCCCC1 (stereo not given) | inactive | –
14 | O=C1c2cccc(O)c2C(=O)c2c(O)cc(CO)cc21 | inactive | –
15 | Cc1ccccn1 | inactive | –
16 | Oc1ccc(O)c2c(O)cccc12 | inactive | –
17 | CC(CN)CCCN (stereo not given) | inactive | –
18 | CC(C)CCCCCCOC(=O)c1ccc(C(=O)OCCCCCCC(C)C)c(C(=O)OCCCCCCC(C)C)c1 | inactive | –
19 | CC[C@H](C)[C@@H](C(=O)O)n1sc2ccccc2c1=O | inactive | –
20 | COc1ccc(OC)c(OC)c1 | inactive | –

Row | Structure (SMILES) | Potency | viability change, negative = cytotoxic
21 | CCCc1ccccc1 | inactive | –
22 | OCC1CC2CC1C1CCC(CO)C21 (stereo not given) | inactive | –
23 | SC1CCCC1 | inactive | –
24 | O=C(O)Cc1cc(I)c(Oc2ccc(O)c(I)c2)c(I)c1 | inactive | –
25 | O=S(=O)(O)c1ccc(O)c2ncccc12 | inactive | –
26 | COC(=O)C(C)=O | inactive | –
27 | N#CCCNCCC#N | inactive | –
28 | Cn1c(N)nc2nc[nH]c2c1=O | inactive | –
29 | O=C(NS(=O)(=O)/C=C/c1cccs1)c1ccc(F)cc1Br | inactive | –
30 | N#Cc1cc2ccccc2c2ccccc12 | inactive | –
31 | C=CCCCCCC | inactive | –
32 | CC(C)(C)c1ccc(S)cc1 | inactive | –
33 | Cl/C(=C\n1cncn1)c1ccc(Cl)cc1Cl | inactive | –
34 | CCCCOC(=O)c1ccccc1C(=O)OCC(CC)CCCC (stereo not given) | inactive | –
35 | CC(C)NCC(O)COc1ccc(CC(N)=O)cc1 (stereo not given) | inactive | –
36 | FC(F)(F)C(F)(F)C(F)(F)C(F)(F)C(F)(F)C(F)(F)CCI | inactive | –
37 | Nc1ccc(C(=O)Nc2ccccc2N)cc1 | inactive | –
38 | O=C(O)Cn1c(C(=O)Nc2nc(-c3ccccc3Cl)cs2)cc2ccccc21 | inactive | –
39 | Cc1ccc(C(=O)C(C)CN2CCCCC2)cc1 (stereo not given) | inactive | –
40 | CN(C)CC[C@@H](c1ccc(Br)cc1)c1ccccn1 | inactive | –
